Assay [1] concerns Wnt5a (protein binding on small-molecule microarray). In words: Wnt5a binders on small-molecule microarray, primary screen, biophysical, 635/667 nm fluorescence (AID 1142).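 Further: fluorescence read at 667 nm with signal to noise per printed feature.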 The note with it: 635 nm fluorescence, higher = more signal.
Assay [2] can be described thus: cell viability in Huh7 cells, primary screen, cytotoxicity control for HCV replication inhibitor project, CellTiter-Glo luminescence, basal, 48 h (AID 1143).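 Further: Huh7 hepatoma cells carrying a hepatitis C replication reporter with no stimulus; test concentration not given here.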 Particulars: Huh7 HCV replicon, higher = more signal, called active from +8 up or from −8 down.
Assay [3] is described as follows: P. aeruginosa biofilm formation inhibitors, primary screen, PAO1 strain, BacTiter-Glo luminescence, LB-PBS (AID 1144). The note with it: 12 h, higher = more signal.
Assay [4] in a line: CREB reporter modulators without forskolin, primary screen, cell-based, PC12, CRE-LacZ reporter, unstimulated (AID 1145). Particulars: no forskolin, luminescence, 4.5 h, higher = more signal, called active from +8 up or from −8 down.
Assay [5] can be described thus: CREB reporter modulators under forskolin, primary screen, cell-based, PC12, CRE-LacZ reporter, forskolin-stimulated (AID 1146).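 Further: PC12 cells with 6xCRE LacZ reporter stimulated by forskolin 10 µM; beta-galactosidase reporter signal reflecting CREB driven transcription.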 Particulars: luminescence, 4.5 h, higher = more signal, called active from +8 up or from −8 down.
The target of assay [6] is Streptavidin (Streptomyces avidinii) (UniProt P22629). In words: streptavidin binders on small-molecule microarray, primary screen, artefact control for SMM compound annotation, biophysical, 635/667 nm fluorescence (AID 1147).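 Further: signal reflects streptavidin binding to arrayed compounds as a control protein.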 Particulars: streptavidin binding, higher = more signal.
A short description of assay [7]: small-molecule binders of probe aInhba, primary screen, biochemical, small-molecule microarray, 635/667 nm fluorescence (AID 1148).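 Further: score merges 667nm spot fluorescence with signal-to-noise for antibody binding to printed compounds.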 The note with it: higher = more signal.
Assay [8] deals with Torsin-1A (Homo sapiens) (UniProt O14656). Briefly: torsin A binders from cell lysate, primary screen, small-molecule microarray, wild-type, 635/667 nm (AID 1149). Particulars: COS7 hTOR1A-WT lysate, 635 nm fluorescence, higher = more signal.
Assay [9] has the same target. Briefly: small-molecule binders of mutant TOR1A in lysate, primary screen, cell lysate, small-molecule microarray, COS7 lysate, 635/667 nm fluorescence (AID 1150).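 Further: score pools 667 nm emission and signal to noise measuring lysate protein binding.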 The note with it: COS7 hTOR1A mutant lysate, 635 nm fluorescence, higher = more signal.
The subject of assay [10] is Sonic hedgehog protein (Shh). Briefly: small-molecule binders of Shh protein, primary screen, biochemical, small-molecule microarray, 635/667 nm fluorescence (AID 1151).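 Further: Shh protein binding to compounds spotted on small-molecule microarray slides; score combines spot fluorescence intensity with signal-to-noise across triplicate slides.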 The note with it: small-molecule microarray binding, 635 nm fluorescence; higher = more signal.
Assay [11] in a line: E. coli DRC41 culture turbidity changes, primary screen, E. coli filamentation inducer project, strain DRC41, OD650, 48 h (AID 1152).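 Further: E. coli MC1000 strain DRC41 lacking acrAB efflux pump and sulA.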 The note with it: E. coli DRC41 (acrAB sulA), higher = more signal, called active from +8 up or from −8 down.
Assay [12] can be described thus: small-molecule binders of probe aLefty1, primary screen, biochemical, small-molecule microarray, 635/667 nm fluorescence (AID 1153).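 Further: score merges spot fluorescence with signal-to-noise ratio from the scanned slide images.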 Particulars: higher = more signal.
Assay [13] in a line: PSAC antagonists in infected red cells, primary screen, cell-based, P. falciparum Indochina, OD700, 1 h (AID 1154). The note with it: P. falciparum Indochina infected RBC osmotic lysis, higher = more signal, called active from +8 up or from −8 down.
Assay [14] can be described thus: PSAC antagonists in infected red cells, primary screen, cell-based, P. falciparum Indochina, OD700, 2 h (AID 1155).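 Further: lysis reports solute entry through the parasite surface anion channel PSAC; channel blockers reduce lysis of infected cells.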 The note with it: P. falciparum Indochina infected erythrocytes, osmotic lysis OD700; higher = more signal, called active from +8 up or from −8 down.
Assay [15] is described as follows: osmotic lysis modulators in infected erythrocytes, primary screen, PSAC antagonist project, cell-based, P. falciparum Indochina, OD700, 3 h (AID 1156). Particulars: higher = more signal, called active from +8 up or from −8 down.
Assay [16] is described as follows: PSAC antagonists in infected red cells, primary screen, cell-based, P. falciparum Indochina, OD700, 18 h (AID 1157). Particulars: P. falciparum Indochina infected erythrocytes, osmotic lysis OD700, 18 h; higher = more signal, called active from +8 up or from −8 down.
A short description of assay [17]: modulators of S6 phosphorylation in cells, primary screen, cell-based, A549, cytoblot, luminescence, serum-stimulated (AID 1158).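 Further: serum-stimulated A549 lung adenocarcinoma cells; signal is phosphorylated S6 detected by cytoblot immunostaining with HRP secondary.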 The note with it: A549 phospho-S6 cytoblot, 5 h, higher = more signal.
Assay [18] has as its target NADPH oxidase 2 (Homo sapiens) (UniProt P04839). Briefly: NOX2-dependent H2O2 signal modulators, primary screen, NOX inhibitor project, cell-based, HEK293-NOX2, PMA-stimulated, Amplex Red fluorescence (AID 1159). Further: test concentration not given here. The note with it: 45 min, higher = more signal, called active from +8 up or from −8 down.
For assay [19], the target named is NADPH oxidase 4 (Homo sapiens) (UniProt Q9NPH5). In words: NOX4-dependent H2O2 signal modulators, primary screen, NOX inhibitor project, cell-based, HEK293-NOX4, tetracycline-induced, Amplex Red fluorescence (AID 1160). Particulars: 45 min, higher = more signal, called active from +8 up or from −8 down.
Assay [20] concerns the target NADPH oxidase 5 (Homo sapiens) (UniProt Q96PH1). Briefly: NOX5-dependent H2O2 signal modulators, primary screen, NOX inhibitor project, cell-based, HEK293-NOX5, Amplex Red fluorescence (AID 1161). Particulars: HEK293-NOX5, ionomycin, 45 min, higher = more signal.

Active and inactive are the calls of the source. Unless noted, how the calls were made is not given here.

Chain of NADPH oxidase 4 (Homo sapiens) (Q9NPH5 whole entry, looked up): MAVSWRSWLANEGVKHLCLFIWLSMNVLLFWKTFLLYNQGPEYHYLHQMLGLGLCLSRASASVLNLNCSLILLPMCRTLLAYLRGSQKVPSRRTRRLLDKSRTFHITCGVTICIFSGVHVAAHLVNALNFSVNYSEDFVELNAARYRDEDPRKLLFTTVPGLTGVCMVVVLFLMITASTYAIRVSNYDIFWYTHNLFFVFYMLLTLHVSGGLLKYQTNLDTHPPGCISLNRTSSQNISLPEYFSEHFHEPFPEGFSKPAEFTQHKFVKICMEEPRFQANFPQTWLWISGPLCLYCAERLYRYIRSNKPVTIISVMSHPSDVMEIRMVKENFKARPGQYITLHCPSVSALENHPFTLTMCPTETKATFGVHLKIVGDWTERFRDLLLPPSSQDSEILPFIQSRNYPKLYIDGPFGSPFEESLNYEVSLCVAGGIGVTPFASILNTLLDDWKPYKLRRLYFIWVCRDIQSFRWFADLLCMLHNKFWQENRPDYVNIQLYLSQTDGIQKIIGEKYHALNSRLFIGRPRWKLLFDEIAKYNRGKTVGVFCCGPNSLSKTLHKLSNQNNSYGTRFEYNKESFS
Chain of Streptavidin (Streptomyces avidinii) (P22629 whole entry, looked up): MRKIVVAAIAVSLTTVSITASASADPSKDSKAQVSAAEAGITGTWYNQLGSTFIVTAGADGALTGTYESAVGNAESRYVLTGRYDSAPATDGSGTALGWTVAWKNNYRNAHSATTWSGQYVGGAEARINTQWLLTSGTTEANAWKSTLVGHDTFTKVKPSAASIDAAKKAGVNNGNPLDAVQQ
Chain of Torsin-1A (Homo sapiens) (O14656 whole entry, looked up): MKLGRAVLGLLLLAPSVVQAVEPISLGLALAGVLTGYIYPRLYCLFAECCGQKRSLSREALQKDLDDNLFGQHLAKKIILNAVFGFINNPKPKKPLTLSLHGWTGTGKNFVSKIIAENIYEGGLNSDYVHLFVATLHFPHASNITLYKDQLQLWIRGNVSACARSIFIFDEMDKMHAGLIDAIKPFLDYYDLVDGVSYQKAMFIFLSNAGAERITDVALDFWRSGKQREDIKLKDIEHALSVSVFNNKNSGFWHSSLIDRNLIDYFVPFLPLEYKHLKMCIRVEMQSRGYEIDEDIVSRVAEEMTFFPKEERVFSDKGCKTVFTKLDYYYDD
Chain of NADPH oxidase 2 (Homo sapiens) (P04839 whole entry, looked up): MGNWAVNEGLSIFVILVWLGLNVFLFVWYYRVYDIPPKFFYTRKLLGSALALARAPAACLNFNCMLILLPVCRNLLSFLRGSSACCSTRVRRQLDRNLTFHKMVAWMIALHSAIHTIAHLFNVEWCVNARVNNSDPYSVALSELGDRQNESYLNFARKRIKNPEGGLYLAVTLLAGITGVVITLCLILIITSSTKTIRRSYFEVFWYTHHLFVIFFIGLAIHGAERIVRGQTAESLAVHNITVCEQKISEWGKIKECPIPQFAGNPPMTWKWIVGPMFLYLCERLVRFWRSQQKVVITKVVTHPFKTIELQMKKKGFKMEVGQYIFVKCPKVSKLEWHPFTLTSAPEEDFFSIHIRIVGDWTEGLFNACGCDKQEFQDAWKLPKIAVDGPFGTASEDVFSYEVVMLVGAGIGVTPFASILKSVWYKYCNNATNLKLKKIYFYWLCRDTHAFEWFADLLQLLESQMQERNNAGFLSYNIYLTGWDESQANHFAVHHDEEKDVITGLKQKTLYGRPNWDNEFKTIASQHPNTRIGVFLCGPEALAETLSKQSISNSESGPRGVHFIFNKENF
Chain of NADPH oxidase 5 (Homo sapiens) (Q96PH1 whole entry, looked up): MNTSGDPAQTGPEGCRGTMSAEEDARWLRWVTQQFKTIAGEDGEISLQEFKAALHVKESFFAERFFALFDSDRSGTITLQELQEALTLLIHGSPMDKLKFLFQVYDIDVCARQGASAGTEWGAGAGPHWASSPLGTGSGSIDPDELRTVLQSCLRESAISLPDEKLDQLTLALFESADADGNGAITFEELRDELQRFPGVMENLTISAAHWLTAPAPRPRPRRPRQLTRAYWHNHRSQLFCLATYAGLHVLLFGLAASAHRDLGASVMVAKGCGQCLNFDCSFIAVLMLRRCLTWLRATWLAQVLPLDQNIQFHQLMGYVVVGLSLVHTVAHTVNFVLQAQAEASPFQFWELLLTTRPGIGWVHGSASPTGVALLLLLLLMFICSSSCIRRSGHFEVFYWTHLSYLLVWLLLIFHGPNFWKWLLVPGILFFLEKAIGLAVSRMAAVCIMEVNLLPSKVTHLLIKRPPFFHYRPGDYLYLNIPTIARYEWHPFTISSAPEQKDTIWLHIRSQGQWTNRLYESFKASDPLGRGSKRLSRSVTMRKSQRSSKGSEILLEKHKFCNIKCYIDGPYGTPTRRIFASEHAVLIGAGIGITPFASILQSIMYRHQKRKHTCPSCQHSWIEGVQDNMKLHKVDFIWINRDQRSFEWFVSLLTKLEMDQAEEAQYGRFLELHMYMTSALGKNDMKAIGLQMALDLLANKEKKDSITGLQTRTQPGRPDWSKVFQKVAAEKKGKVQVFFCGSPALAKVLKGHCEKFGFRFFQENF

`CC(C)NC(=O)[C@@H]1c2ccccc2C(=O)N(Cc2ccc(OC(F)(F)F)cc2)[C@H]1c1ccc(CO)cc1`: the composite z-score in [1] turned out to be 0.663; in [6], 0.201; in [7] it was 0.618; in [8] it was 1.12; in [9], 0.39; in assay [10] it was 1.81. This compound also yielded a composite z-score in [12] of 1.24. In addition, the z-score was -1.54 (inactive) in assay [2]; -0.294 (inactive) in assay [3]; -0.0243 (inactive) in [4]; 0.442 (inactive) in assay [5]; -0.376 (inactive) in [11]; 2.18 (inactive) in assay [13]. Besides, the z-score in assay [14] is -0.0655 (inactive); in assay [15], 2.65 (inactive); in [16] it was 0.179 (inactive); in [17] it was -0.065; in assay [18], 0.412 (inactive); in assay [19] it was -0.27 (inactive). The compound also displayed a z-score in assay [20] of 1.87.

On to `CCC(CC)C(O)C1C=CC2C(=O)N(c3ccccc3)C(=O)C2N1Nc1ccccc1F` (stereo not given), for which the composite z-score in assay [1] was 0.0501; in [6], 0.292; in assay [7], -0.0044; in [8], 0.838; in assay [9] it was 0.597; in assay [10] it was -0.455. This compound also gave a composite z-score in assay [12] of 0.0315. Besides, the z-score in [2] is -1.14 (inactive); in assay [3], -0.615 (inactive); in [4], -0.62 (inactive); in assay [5], 0.492 (inactive); in assay [11], -0.372 (inactive); in [13], 0.834 (inactive). The z-score was 0.412 (inactive) in assay [14]; 0.164 (inactive) in assay [15]; 0.584 (inactive) in [16]; -0.364 in [17]; 0.223 (inactive) in assay [18]; -0.0786 (inactive) in assay [19]. The z-score in [20] is -0.39.

Take `C=CC[C@@]1(C(=O)OC)N=C(c2ccc(OCCCO)cc2)O[C@@H]1c1ccccc1N=[N+]=[N-]`: the composite z-score in assay [1] is 0.938; in [6], -0.195; in [7], 0.286; in [8] it was 0.288; in assay [9], 0.672; in assay [10] it was 2.02. The compound further showed a composite z-score in assay [12] of 0.398. Moreover, the z-score in assay [2] is -3.5 (inactive); in assay [3] it was -1.57 (inactive); in [4], 1.79 (inactive); in assay [5] it was -0.775 (inactive); in assay [11], 0.0465 (inactive); in assay [13] it was 30.6 (active). The z-score in assay [14] is 27.4 (active); in assay [15], 4.11 (inactive); in [16], 5.12 (inactive); in assay [17] it was 0.581; in assay [18] it was -0.471 (inactive); in [19], 1.43 (inactive). The z-score in [20] was -0.0237.

With `COC(=O)[C@@]1(Cc2ccc(OC)cc2)[C@H]2c3cc(C(=O)N(C)C)[nH]c3C[C@H]2CN1C(=O)c1ccccc1`, the composite z-score in assay [1] was 0.117; in assay [6], 0.226; in assay [7] it was -0.0645; in assay [8] it was -0.209; in [9], -0.369; in assay [10], -0.814. For the same compound, the composite z-score in assay [12] is -0.0969. In addition, the z-score in assay [2] was 0.244 (inactive); in assay [3], 0.857 (inactive); in [4], 0.383 (inactive); in assay [5], -0.289 (inactive); in assay [11], -0.439 (inactive); in [13], 5.74 (inactive). The z-score in assay [14] is 0.806 (inactive); in assay [15] it was 0.395 (inactive); in assay [16] it was 0.764 (inactive); in [17] it was -0.38; in assay [18], 0.371 (inactive); in [19], 0.602 (inactive). Besides, in assay [20], the z-score was -1.58.

Values taken from PubChem BioAssay.
